Assay outcomes: PubChem, National Center for Advancing Translational Sciences (NCATS)
Pf growth 96h – P. falciparum growth inhibition at 96 hour, primary screen for plastid delayed-death inhibitors; P. falciparum luciferase reporter growth, 96 h; Potency, µM (series often up to 28.7 µM), inactives show at the highest dose activity change, negative = inhibition, hits mostly inhibitors; 320,000 tested, 6.9% active; AID 504834
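Plates of compound plus infected erythrocytes (2% hematocrit, 0.05% parasitemia final) incubate 96 hours, 37 C, 5% CO2. Detection reagent added; reduced luminescence from the parasites' luciferase reporter flags inhibition.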
HCV inhibitor – HCV inhibition. Huh7.5.1 HCVcc-Cre infection, luciferase reporter, 44 h. AID 651820. 340,000 tested, 3.4% active. Potency, µM (doses to about 41.8 µM), for the others: at the highest dose activity change, negative = inhibition, usual class: inhibitors
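Whole-lifecycle infectious HCVcc-Cre system; cells 1,000/well, compound then virus (~0.5 moi) added 4 h after plating, 44 h culture. Luciferase read 15 sec following 15 min substrate incubation, room temp.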
AMA1-RON2 inh – AMA1-RON2 (P. falciparum) interaction inhibition; AlphaScreen AMA1-biotinylated RON2 peptide binding; Potency, µM (top dose mostly 58.2 µM), without a hit: top-dose activity change, negative = inhibition, actives largely listed as inhibitors; 360,000 tested, 0.2% active; AID 720542;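 further: 0% = vehicle wells and -100% = peptide control; nearly all actives have a fitted effect of over 45% in size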
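AMA1 (3D7) with his tag at 25 nM final met compounds first, then biotinylated RON2 peptide at 25 nM; detection used donor plus acceptor beads, 10 µg/mL apiece, read by AlphaScreen after 30 min at room temperature.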
Pf growth 48h – inhibits P. falciparum growth in the first generation, 48 h | P. falciparum luciferase growth in erythrocytes, 48 h | Potency, µM (top dose mostly 28.7 µM), for inactives: at the top dose activity change, negative = inhibition, hits mostly inhibitors | 310,000 tested, 5.9% active
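First compound was added to culture medium, then infected red cells at 0.1% parasitemia and 2% hematocrit (final). After incubation at 37 C under 5% CO2, luciferase detection reagent was dispensed and light output recorded.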
Numbers without * were called inactive; [ ] = remark or other dose. Shown are actives, neighbours in structure and some others; about 11% of the full set was active somewhere. The call rests on the fitted dose curve; in most records, active means well fitted curve in the direction sought with a large enough effect; inconclusive means small, poorly fitted or top-dose-only effect, or another doubt; inactive means no such curve, though single readings can be large; an effect the other way counts as inactive or inconclusive. Unless noted, on the % scale 0 is the no-effect control and ±100 the full control effect; potency means the concentration at half of the fitted maximal effect.

What do the screens show for `COc1ccc(C2=NN(C(=O)CSc3nc4ccccc4s3)C(c3ccc(OC)cc3)C2)cc1` (stereo not given)?
Pf growth 96h: inconclusive; HCV inhibitor: -2%; AMA1-RON2 inh: -8%[2.32 µM]; Pf growth 48h: 12µM*

How did O=S1(=O)CC(O)C(N=Nc2c(O)n(Cc3ccccc3)c3ccccc23)C1 (stereo not given) do in these assays?
Pf growth 96h: -9%; HCV inhibitor: -2%; AMA1-RON2 inh: 27%; Pf growth 48h: -3%

How did CCOC(=O)c1c(NC(=S)N2CCOCC2)sc2c1CCN(C(=O)OCC)C2 do in these assays?
Pf growth 96h: inconclusive; HCV inhibitor: -51%; AMA1-RON2 inh: -17%; Pf growth 48h: inconclusive

What do the screens show for `O=C(C1=C[C@H](c2ccc3c(c2)OCO3)C[C@H](OCCCCO)O1)N1CCN(Cc2ccccc2)CC1`?
Pf growth 96h: 13µM*; HCV inhibitor: inconclusive; AMA1-RON2 inh: 42%; Pf growth 48h: inconclusive

What do the screens show for `COC(=O)c1ccc2nc(C3CCCCC3)c3c(c2c1)CCC3`?
HCV inhibitor: -10%; AMA1-RON2 inh: 12%

Results for CCOc1ccc(CN(C)C(=O)CNC(=O)c2ccccc2)cc1 ?
Pf growth 96h: inconclusive; HCV inhibitor: 4%; AMA1-RON2 inh: 24%; Pf growth 48h: inconclusive

How did COc1ccc2nc(-c3ccccc3)nc(SC)c2c1 do in these assays?
HCV inhibitor: 11µM*; AMA1-RON2 inh: 23%

What do the screens show for `CCOC(=O)c1c(NC(=O)CN2C(=O)NC(C)(c3ccccc3)C2=O)sc(C)c1C` (stereo not given)?
Pf growth 96h: inconclusive; HCV inhibitor: inconclusive; AMA1-RON2 inh: -9%; Pf growth 48h: -23%

How did CC1(C)[C@@H]2CC[C@@]1(C)C(=O)C2 do in these assays?
Pf growth 96h: 11%; Pf growth 48h: -5%

How did COc1cccc(C(=O)OCC(=O)Nc2cc(C)c(C)cc2[N+](=O)[O-])c1 do in these assays?
Pf growth 96h: -12%; HCV inhibitor: 3%; AMA1-RON2 inh: -23%; Pf growth 48h: 10%

Results for CC(=O)c1cnc2ncnn2c1C ?
Pf growth 96h: -1%; HCV inhibitor: -15%; AMA1-RON2 inh: -1%[11.6 µM]; Pf growth 48h: 27%

What do the screens show for `COc1ccc(/C=N\NC(=O)c2cccc([N+](=O)[O-])c2)cc1Cn1cc([N+](=O)[O-])cn1`?
Pf growth 96h: 32%; Pf growth 48h: inconclusive

Results for COc1ccc2nc(-c3ccccc3)nc(C3CCCCC3)c2c1 ?
Pf growth 96h: 55%; HCV inhibitor: inconclusive; AMA1-RON2 inh: 5%; Pf growth 48h: 33%

How did Cc1ccc(S(=O)(=O)[N-]c2nc3ccccc3nc2-n2cc[n+](Cc3ccccc3)c2)cc1 do in these assays?
Pf growth 96h: 1.5µM*; HCV inhibitor: inconclusive; AMA1-RON2 inh: 8%; Pf growth 48h: 4.1µM*

Results for Cc1ccc(-c2cn(S(=O)(=O)c3ccc(C)cc3)nc2N)cc1 ?
Pf growth 96h: inconclusive; HCV inhibitor: 3%; AMA1-RON2 inh: 2%

Results for NS(=O)(=O)c1cccc(NC(=O)CSc2nn(-c3ccccc3)c(=S)s2)c1 ?
Pf growth 96h: 1.2µM*; HCV inhibitor: inconclusive; AMA1-RON2 inh: -8%; Pf growth 48h: 1.9µM*

Results for CCN1C(=O)N/C(=C/c2cc(C)n(Cc3ccccc3)c2C)C1=O ?
Pf growth 96h: inconclusive; HCV inhibitor: 10µM*; AMA1-RON2 inh: -8%; Pf growth 48h: inconclusive

Results for Cc1ccnc(N2CCC(C(=O)Nc3ccc4c(c3)OCCO4)CC2)n1 ?
Pf growth 96h: -1%; HCV inhibitor: -15%; AMA1-RON2 inh: -5%; Pf growth 48h: 18%

Results for Cc1cc(=O)n2nc(N3CCC(C(=O)NC4CCCc5ccccc54)CC3)sc2n1 (stereo not given) ?
Pf growth 96h: 0.59µM*; HCV inhibitor: -5%; AMA1-RON2 inh: -9%; Pf growth 48h: inconclusive

Results for COc1cc(C(=O)Nc2ccc3nc(N4CCN(C)CC4)cc(C)c3c2)cc(OC)c1OC ?
Pf growth 96h: -1%; HCV inhibitor: inconclusive; AMA1-RON2 inh: -3%; Pf growth 48h: 0.33µM*

What do the screens show for `COc1ccc([C@]2(C(C)C)ON(c3ccccc3C(F)(F)F)C2=O)cc1`?
Pf growth 96h: 2.1µM*; HCV inhibitor: inconclusive; AMA1-RON2 inh: 23%; Pf growth 48h: 1µM*

Results for O=C(NC(=S)Nc1ccccc1N1CCCCC1)c1ccc(F)cc1Cl ?
Pf growth 96h: inconclusive; AMA1-RON2 inh: 12%; Pf growth 48h: 12µM*

How did Cc1sc2nc(C(C)Nc3ccccc3N3CCOCC3)[nH]c(=O)c2c1C (stereo not given) do in these assays?
Pf growth 96h: 6.6µM*; HCV inhibitor: inconclusive; AMA1-RON2 inh: -17%; Pf growth 48h: 9.3µM*

How did CC(=O)c1ccc(NC(=S)NCc2ccc(Cl)cc2Cl)cc1 do in these assays?
Pf growth 96h: inconclusive; HCV inhibitor: inconclusive; AMA1-RON2 inh: -3%; Pf growth 48h: -6%

How did CS(=O)CCC(NS(=O)(=O)c1ccccc1)C(=O)O (stereo not given) do in these assays?
Pf growth 96h: 9.3µM*; HCV inhibitor: -18%; AMA1-RON2 inh: 3%; Pf growth 48h: inconclusive

Results for Cc1cc(C(=O)CSc2nnc(-c3cccnc3)n2-c2ccccc2F)c(C)n1CC1CCCO1 (stereo not given) ?
Pf growth 96h: 15µM*; HCV inhibitor: -16%; AMA1-RON2 inh: -7%

Results for CN(C)c1cc(N/N=C\c2ccccc2)nc(N(C)C)n1 ?
Pf growth 96h: -4%; HCV inhibitor: inconclusive; AMA1-RON2 inh: -5%; Pf growth 48h: inconclusive

How did Cc1ccc(NC(=O)/C(=C\c2cccs2)NC(=O)c2ccccc2)cc1 do in these assays?
Pf growth 96h: 7.4µM*; HCV inhibitor: 3%; AMA1-RON2 inh: 0%; Pf growth 48h: inconclusive

How did COc1ccc(NCc2nn(CC(=O)c3ccc(Br)cc3)c3[n+]2CCCCC3)cc1 do in these assays?
Pf growth 96h: inconclusive; HCV inhibitor: 2%; AMA1-RON2 inh: inconclusive; Pf growth 48h: 1.9µM*

Results for CCOC(=O)C1CCN(C(=O)CN(c2ccc(OC)cc2)S(=O)(=O)c2c(C)noc2C)CC1 ?
Pf growth 96h: 43%; HCV inhibitor: 4%; AMA1-RON2 inh: -2%

Results for Cc1ccc(CN2CCCC2(C)C(=O)NC(C)C)cc1 (stereo not given) ?
AMA1-RON2 inh: 21%

Results for CC(C)c1ccc(NC(=O)c2cccnc2)cc1 ?
Pf growth 96h: 7.4µM*; HCV inhibitor: 4%; AMA1-RON2 inh: -1%; Pf growth 48h: 125%

What do the screens show for `Cc1ccc(-n2c(C)cc(C(=O)COc3c(CO)cc(F)cc3CO)c2C)cc1C`?
Pf growth 96h: 9.3µM*; HCV inhibitor: inconclusive; AMA1-RON2 inh: -10%; Pf growth 48h: inconclusive

Results for CCOC(=O)C1CCN(C(=O)c2c(C)oc3c2C(=O)c2ccccc2C3=O)CC1 ?
Pf growth 96h: 0.29µM*; HCV inhibitor: -13%; AMA1-RON2 inh: -2%; Pf growth 48h: 0.41µM*

What do the screens show for `CC1(C)Oc2ccc(C(=O)Nc3ccccc3)cc2N(CC#N)C1=O`?
Pf growth 96h: 2.9µM*; HCV inhibitor: -16%; AMA1-RON2 inh: -11%; Pf growth 48h: -5%
